# In PubChem BioAssay (EPA / NIEHS):
# Calls of active or inactive are those of the source. Rule for the calls: active = hit-call score of the fitted dose curve at least 0.9, where 1 is the maximum; inactive = score below 0.9.
# How the values were obtained:
# [1] = read-out: Tissue plasminogen activator (tPA), PLAT (gene 5327); test: BSK_BE3C_tPA: BioMAP Diversity Plus: BE3C Assay for Tissue plasminogen activator (tPA) Biomarker Activity (AID 2283041); details: primary human bronchial epithelial cells; actives raise or lower the signal;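 for outcome: tPA level quantified by ELISA one day after compound addition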
# In short: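 Primary human lung bronchial epithelial cultures receive test chemical; after 24 h, tPA is quantified by ELISA, and gain or loss of signal is fitted bidirectionally relative to DMSO baseline.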
# [2] = read-out: Interleukin-8 (IL8), CXCL8 (gene 3576); test: BSK_CASM3C_IL8: BioMAP Diversity Plus: CASM3C Assay for Interleukin-8 (IL8) Biomarker Activity (AID 2283042); details: primary human coronary artery smooth muscle cells; actives raise or lower the signal;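 note: IL-8 protein level quantified by ELISA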
# [3] = read-out: Human Leukocyte Antigen - DR isotype (HLADR), HLA-DRA (gene 3122); test: BSK_CASM3C_HLADR: BioMAP Diversity Plus: CASM3C Assay for Human Leukocyte Antigen - DR isotype (HLADR) Biomarker Activity (AID 2283043); details: primary human coronary artery smooth muscle cells; actives raise or lower the signal;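 note: cell-surface HLA-DR protein level quantified by ELISA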
# [4] = read-out: Macrophage colony-stimulating factor (MCSF), CSF1 (gene 1435); test: BSK_CASM3C_MCSF: BioMAP Diversity Plus: CASM3C Assay for Macrophage colony-stimulating factor (MCSF) Biomarker Activity (AID 2283044); details: primary human coronary artery smooth muscle cells; actives raise or lower the signal;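 note: M-CSF protein amount quantified by ELISA after 24 h exposure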
# [5] = read-out: Low-density lipoprotein receptor (LDLR), LDLR (gene 3949); test: BSK_CASM3C_LDLR: BioMAP Diversity Plus: CASM3C Assay for Low-density lipoprotein receptor (LDLR) Biomarker Activity (AID 2283045); details: primary human coronary artery smooth muscle cells; actives raise or lower the signal;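 note: LDLR protein level on the cell surface quantified by ELISA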
# [6] = read-out: Monocyte Chemoattractant Protein-1 (MCP1), CCL2 (gene 6347); test: BSK_CASM3C_MCP1: BioMAP Diversity Plus: CASM3C Assay for Monocyte Chemoattractant Protein-1 (MCP1) Biomarker Activity (AID 2283046); details: primary human coronary artery smooth muscle cells; actives raise or lower the signal;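 note: MCP-1 level quantified by ELISA 24 h after dosing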
# [7] = BSK_CASM3C_Proliferation: Cell Proliferation Assessment in the BioMAP Diversity Plus: CASM3C Assay (AID 2283047); details: primary human coronary artery smooth muscle cells;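 note: sulforhodamine B total protein stain as relative cell number at 560 nm; sub-confluent cells exposed 48 h before staining; fitted both ways against DMSO so gain or loss of cell number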
# [8] = read-out: Monokine induced gamma interferon (MIG), CXCL9 (gene 4283); test: BSK_CASM3C_MIG: BioMAP Diversity Plus: CASM3C Assay for Monokine induced gamma interferon (MIG) Biomarker Activity (AID 2283048); details: primary human coronary artery smooth muscle cells; actives raise or lower the signal;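 note: MIG protein level measured by ELISA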
# [9] = read-out: serum amyloid A (SAA), SAA1 (gene 6288); test: BSK_CASM3C_SAA: BioMAP Diversity Plus: CASM3C Assay for serum amyloid A (SAA) Biomarker Activity (AID 2283049); details: primary human coronary artery smooth muscle cells; actives raise or lower the signal;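 note: SAA protein level quantified by ELISA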
# [10] = BSK_CASM3C_SRB: Viability Assessment in the BioMAP Diversity Plus: CASM3C Assay (AID 2283050); details: primary human coronary artery smooth muscle cells;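 note: total protein by SRB staining as cytotoxicity measure in parallel cultures; cells exposed to compound for 24 h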
# [11] = read-out: Thrombomodulin, THBD (gene 7056); test: BSK_CASM3C_Thrombomodulin: BioMAP Diversity Plus: CASM3C Assay for Thrombomodulin Biomarker Activity (AID 2283051); details: primary human coronary artery smooth muscle cells; actives raise or lower the signal;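 note: thrombomodulin protein level measured by ELISA 24 h after dosing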
# [12] = read-out: Tissue Factor, F3 (gene 2152); test: BSK_CASM3C_TissueFactor: BioMAP Diversity Plus: CASM3C Assay for Tissue Factor Biomarker Activity (AID 2283052); details: primary human coronary artery smooth muscle cells; actives raise or lower the signal;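 note: cell surface tissue factor protein level read by ELISA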
# [13] = read-out: Interferon-gamma inducible Protein 10 (IP10), CXCL10 (gene 3627); test: BSK_hDFCGF_IP10: BioMAP Diversity Plus: hDFCGF Assay for Interferon-gamma inducible Protein 10 (IP10) Biomarker Activity (AID 2283053); details: primary human foreskin fibroblasts; actives raise or lower the signal
# In short: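 Primary foreskin fibroblasts, human; 24 h compound exposure; IP-10 by ELISA; bidirectional fit vs DMSO.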
# [14] = read-out: Urokinase-type plasminogen activator receptor (uPAR), PLAUR (gene 5329); test: BSK_CASM3C_uPAR: BioMAP Diversity Plus: CASM3C Assay for Urokinase-type plasminogen activator receptor (uPAR) Biomarker Activity (AID 2283054); details: primary human coronary artery smooth muscle cells; actives raise or lower the signal;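 note: cell-surface uPAR protein level quantified by ELISA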
# [15] = read-out: Vascular cell adhesion molecule 1 (VCAM1), VCAM1 (gene 7412); test: BSK_CASM3C_VCAM1: BioMAP Diversity Plus: CASM3C Assay for Vascular cell adhesion molecule 1 (VCAM1) Biomarker Activity (AID 2283055); details: primary human coronary artery smooth muscle cells; actives raise or lower the signal;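 note: VCAM-1 protein level quantified by ELISA on the cells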
# [16] = read-out: Collagen III, COL3A1 (gene 1281); test: BSK_hDFCGF_CollagenIII: BioMAP Diversity Plus: hDFCGF Assay for Collagen III Biomarker Activity (AID 2283056); details: primary human foreskin fibroblasts; actives raise or lower the signal
# In short: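 Human foreskin primary fibroblasts were exposed to test chemicals for 24 h, after which collagen III was quantified by ELISA. Activity was fitted bidirectionally against DMSO as negative control and baseline.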
# [17] = read-out: Epidermal growth factor receptor (EGFR), EGFR (gene 1956); test: BSK_hDFCGF_EGFR: BioMAP Diversity Plus: hDFCGF Assay for Epidermal growth factor receptor (EGFR) Biomarker Activity (AID 2283057); details: primary human foreskin fibroblasts; actives raise or lower the signal
# In short: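 hDFCGF system, primary human foreskin fibroblasts; compound 24 h; EGFR measured by ELISA; DMSO = negative control/baseline; bidirectional fitting.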
# [18] = read-out: Interleukin-8 (IL8), CXCL8 (gene 3576); test: BSK_hDFCGF_IL8: BioMAP Diversity Plus: hDFCGF Assay for Interleukin-8 (IL8) Biomarker Activity (AID 2283058); details: primary human foreskin fibroblasts; actives raise or lower the signal
# In short: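 hDFCGF human dermal fibroblasts; 24 h chemical exposure; IL-8 by ELISA; bidirectional curve fit vs DMSO baseline; gain or loss of signal scored.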
# [19] = read-out: Macrophage colony-stimulating factor (MCSF), CSF1 (gene 1435); test: BSK_hDFCGF_MCSF: BioMAP Diversity Plus: hDFCGF Assay for Macrophage colony-stimulating factor (MCSF) Biomarker Activity (AID 2283060); details: primary human foreskin fibroblasts; actives raise or lower the signal
# In short: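 Human foreskin primary fibroblasts were treated with test chemical for 24 h, and M-CSF was then measured by ELISA. Data were fitted bidirectionally against DMSO as the negative control and activity baseline.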
# [20] = BSK_hDFCGF_Proliferation: Cell Proliferation Assessment in the BioMAP Diversity Plus: hDFCGF Assay (AID 2283059); details: primary human foreskin fibroblasts;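 note: curves fitted for both rise and fall of signal versus DMSO baseline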
# In short: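 This proliferation readout used SRB total-protein staining of human foreskin fibroblasts […], normalized to DMSO with bidirectional curve fitting.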
smiles,measurement,setting,value
OCCOCCO,outcome,[1],inactive
same,outcome,[2],inactive
same,outcome,[3],inactive
same,outcome,[4],inactive
same,outcome,[5],inactive
same,outcome,[6],inactive
same,outcome,[7],inactive
same,outcome,[8],inactive
same,outcome,[9],inactive
same,outcome,[10],inactive
same,outcome,[11],inactive
same,outcome,[12],inactive
same,outcome,[13],inactive
same,outcome,[14],inactive
same,outcome,[15],inactive
same,outcome,[16],inactive
same,outcome,[17],inactive
same,outcome,[18],inactive
same,outcome,[19],inactive
CN(C)c1ccc(C(=O)c2ccc(N(C)C)cc2)cc1,outcome,[1],inactive
same,outcome,[2],inactive
same,outcome,[3],inactive
same,outcome,[4],inactive
same,outcome,[5],inactive
same,outcome,[6],inactive
same,AC50,[7],2 µM (active)
same,outcome,[8],inactive
same,outcome,[9],inactive
same,outcome,[10],inactive
same,outcome,[11],inactive
same,outcome,[12],inactive
same,outcome,[13],inactive
same,outcome,[14],inactive
same,outcome,[15],inactive
same,outcome,[16],inactive
same,outcome,[17],inactive
same,outcome,[18],inactive
same,AC50,[20],1.56 µM (active)
same,outcome,[19],inactive
CCCCCOC(=O)c1ccccc1C(=O)OCCCCC,outcome,[1],inactive
same,outcome,[2],inactive
same,outcome,[3],inactive
same,outcome,[4],inactive
same,outcome,[5],inactive
same,outcome,[6],inactive
same,outcome,[7],inactive
same,outcome,[8],inactive
same,outcome,[9],inactive
same,outcome,[10],inactive
same,AC50,[11],15.6 µM (active)
same,outcome,[12],inactive
same,outcome,[13],inactive
same,outcome,[14],inactive
same,outcome,[15],inactive
same,AC50,[16],3.97 µM (active)
same,outcome,[17],inactive
same,outcome,[18],inactive
same,outcome,[20],inactive
same,AC50,[19],9.05 µM (active)
OCCCBr,outcome,[1],inactive
same,outcome,[2],inactive
same,outcome,[3],inactive
same,outcome,[4],inactive
same,outcome,[5],inactive
same,outcome,[6],inactive
same,outcome,[7],inactive
same,outcome,[8],inactive
same,outcome,[9],inactive
same,outcome,[10],inactive
same,outcome,[11],inactive
same,outcome,[12],inactive
same,outcome,[13],inactive
same,outcome,[14],inactive
same,outcome,[15],inactive
same,outcome,[16],inactive
same,outcome,[17],inactive
same,outcome,[18],inactive
same,outcome,[20],inactive
same,outcome,[19],inactive
O=C(Nc1ccccc1)c1ccccc1I,outcome,[1],inactive
same,outcome,[2],inactive
same,outcome,[3],inactive
same,outcome,[4],inactive
same,outcome,[5],inactive
same,outcome,[6],inactive
same,outcome,[7],inactive
same,outcome,[8],inactive
same,outcome,[9],inactive
same,outcome,[10],inactive
same,outcome,[11],inactive
same,outcome,[12],inactive
same,outcome,[13],inactive
same,outcome,[14],inactive
same,outcome,[15],inactive
same,outcome,[16],inactive
same,outcome,[17],inactive
same,outcome,[18],inactive
same,outcome,[20],inactive
same,outcome,[19],inactive
CC(C)N(Cc1ccccc1)C(=O)C(C)(C)C,outcome,[1],inactive
same,outcome,[2],inactive
same,outcome,[3],inactive
same,outcome,[4],inactive
same,outcome,[5],inactive
same,outcome,[6],inactive
same,outcome,[7],inactive
same,outcome,[8],inactive
same,outcome,[9],inactive
same,outcome,[10],inactive
same,outcome,[11],inactive
same,outcome,[12],inactive
same,outcome,[13],inactive
same,outcome,[14],inactive
same,outcome,[15],inactive
same,outcome,[16],inactive
same,outcome,[17],inactive
same,outcome,[18],inactive
same,outcome,[20],inactive
same,outcome,[19],inactive
CC(C)(OOC(C)(C)c1ccccc1)c1ccccc1,outcome,[1],inactive
same,outcome,[2],inactive
same,AC50,[3],28.8 µM (active)
same,outcome,[4],inactive
same,outcome,[5],inactive
same,outcome,[6],inactive
same,AC50,[7],30.3 µM (active)
same,outcome,[8],inactive
same,outcome,[9],inactive
same,outcome,[10],inactive
same,AC50,[11],32.1 µM (active)
same,AC50,[12],20 µM (active)
same,AC50,[13],37.9 µM (active)
same,outcome,[14],inactive
same,outcome,[15],inactive
same,AC50,[16],12.8 µM (active)
same,outcome,[17],inactive
same,AC50,[18],36.2 µM (active)
same,AC50,[20],14.9 µM (active)
same,outcome,[19],inactive
Clc1ccc(Cl)c(Cl)c1,outcome,[1],inactive
same,outcome,[2],inactive
same,outcome,[3],inactive
same,outcome,[4],inactive
same,outcome,[5],inactive
same,outcome,[6],inactive
same,outcome,[7],inactive
same,outcome,[8],inactive
same,outcome,[9],inactive
same,outcome,[10],inactive
same,outcome,[11],inactive
same,outcome,[12],inactive
same,outcome,[13],inactive
same,outcome,[14],inactive
same,outcome,[15],inactive
same,outcome,[16],inactive
same,outcome,[17],inactive
same,outcome,[18],inactive
same,outcome,[20],inactive
same,outcome,[19],inactive
Brc1ccc(Oc2ccccc2)cc1,outcome,[1],inactive
same,outcome,[2],inactive
same,outcome,[3],inactive
same,outcome,[4],inactive
same,outcome,[5],inactive
same,outcome,[6],inactive
same,outcome,[7],inactive
same,outcome,[8],inactive
same,outcome,[9],inactive
same,outcome,[10],inactive
same,outcome,[11],inactive
same,outcome,[12],inactive
same,outcome,[13],inactive
same,outcome,[14],inactive
same,outcome,[15],inactive
same,outcome,[16],inactive
same,outcome,[17],inactive
same,outcome,[18],inactive
same,outcome,[20],inactive
same,outcome,[19],inactive
Nc1ccc([N+](=O)[O-])cc1,outcome,[1],inactive
same,outcome,[2],inactive
same,outcome,[3],inactive
same,outcome,[4],inactive
same,outcome,[5],inactive
same,outcome,[6],inactive
same,outcome,[7],inactive
same,outcome,[8],inactive
same,outcome,[9],inactive
same,outcome,[10],inactive
same,outcome,[11],inactive
same,outcome,[12],inactive
same,outcome,[13],inactive
same,outcome,[14],inactive
same,outcome,[15],inactive
same,outcome,[16],inactive
same,outcome,[17],inactive
same,outcome,[18],inactive
same,AC50,[20],20 µM (active)
same,outcome,[19],inactive
Nc1ccc(N=Nc2ccccc2)cc1,outcome,[1],inactive
same,outcome,[2],inactive
same,AC50,[3],16.8 µM (active)
same,outcome,[4],inactive
same,outcome,[5],inactive
same,outcome,[6],inactive
same,outcome,[7],inactive
same,outcome,[8],inactive
same,outcome,[9],inactive
same,outcome,[10],inactive
same,outcome,[11],inactive
same,outcome,[12],inactive
same,AC50,[13],29.3 µM (active)
same,AC50,[14],3.9 µM (active)
same,outcome,[15],inactive
same,AC50,[16],20 µM (active)
same,outcome,[17],inactive
same,outcome,[18],inactive
same,AC50,[20],8 µM (active)
same,outcome,[19],inactive
CCC[CH2][Sn]([Cl])([CH2]CCC)[CH2]CCC,AC50,[1],0.227 µM (active)
same,AC50,[2],1.01 µM (active)
same,AC50,[3],0.353 µM (active)
same,AC50,[4],0.273 µM (active)
same,AC50,[5],0.226 µM (active)
same,AC50,[6],0.383 µM (active)
same,AC50,[7],0.148 µM (active)
same,AC50,[8],0.326 µM (active)
same,AC50,[9],0.148 µM (active)
same,AC50,[10],0.402 µM (active)
same,AC50,[11],3.97 µM (active)
same,AC50,[12],0.148 µM (active)
same,AC50,[13],0.259 µM (active)
same,AC50,[14],0.406 µM (active)
same,AC50,[15],0.148 µM (active)
same,AC50,[16],0.316 µM (active)
same,outcome,[17],inactive
same,AC50,[18],0.287 µM (active)
same,AC50,[19],0.148 µM (active)
